# From PubChem
# In the library only some 2.4% were active in any assay of this set; here they are far more common.
# Pol eta inh-1: inhibitors of human DNA polymerase eta; AID 588591; recombinant Pol eta, fluorescent DNA replication assay; Potency, µM (series often up to 114 µM), most hits filed as inhibitors; Q9Y253; hit rate 1.2% among 390,000
#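 Fluorescent replication assay: 50 nM final substrate added after a 15 min room-temperature compound preincubation with 10 nM enzyme. Signal taken at 0 min and again at 10 min.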
# POLI inh: DNA polymerase iota (human) inhibition | Potency, µM (series often up to 115 µM), hits mostly inhibitors | Pol iota fluorescent replication assay, 10 min | hit rate 1% among 390,000
#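 Pol iota at 10 nM preincubated 15 min with compounds at room temperature; reaction started with fluorescent substrate, 50 nM final. Fluorescence read kinetically at 0 and 10 min; buffer-only wells as negative control.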
# TDP1 inh: blocks human tyrosyl-DNA phosphodiesterase 1 | Q9NUW8 | recombinant TDP1, AlphaScreen DNA substrate cleavage | Potency, µM (titrated, usually from 130 µM), most hits filed as inhibitors | hit rate 0.28% among 350,000 | AID 485290; note: nearly all actives have a fitted effect of over 40% in size
#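 Compounds were preincubated with Tdp1 (1 nM final) for 15 min at room temperature before substrate (15 nM final) started a 5 min reaction; beads (10 ug/ml final) were then added for 10 min before AlphaScreen detection.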
# FEN1 inh-1: inhibitors of human flap endonuclease 1 | P39748 | Recombinant FEN1 flap cleavage, fluorescence, 15 min | Potency, µM (series often up to 114 µM), actives largely listed as inhibitors | hit rate 0.35% among 390,000; note: nearly all actives have a fitted effect of over 65% in size
#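 Enzyme 10 nM, 15 min RT preincubation with compound; start with substrate 50 nM final; reads at 0 and 15 min; qHTS titration, four-parameter Hill fit.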
# Pol kappa inh-1: DNA polymerase kappa (human) inhibition; Q9UBT6; purified Pol kappa, fluorescent DNA synthesis assay, 10 min; Potency, µM (titrated, usually from 107 µM), hits mostly inhibitors; hit rate 0.53% among 400,000
# Target sequence (Q9UBT6 whole entry, looked up): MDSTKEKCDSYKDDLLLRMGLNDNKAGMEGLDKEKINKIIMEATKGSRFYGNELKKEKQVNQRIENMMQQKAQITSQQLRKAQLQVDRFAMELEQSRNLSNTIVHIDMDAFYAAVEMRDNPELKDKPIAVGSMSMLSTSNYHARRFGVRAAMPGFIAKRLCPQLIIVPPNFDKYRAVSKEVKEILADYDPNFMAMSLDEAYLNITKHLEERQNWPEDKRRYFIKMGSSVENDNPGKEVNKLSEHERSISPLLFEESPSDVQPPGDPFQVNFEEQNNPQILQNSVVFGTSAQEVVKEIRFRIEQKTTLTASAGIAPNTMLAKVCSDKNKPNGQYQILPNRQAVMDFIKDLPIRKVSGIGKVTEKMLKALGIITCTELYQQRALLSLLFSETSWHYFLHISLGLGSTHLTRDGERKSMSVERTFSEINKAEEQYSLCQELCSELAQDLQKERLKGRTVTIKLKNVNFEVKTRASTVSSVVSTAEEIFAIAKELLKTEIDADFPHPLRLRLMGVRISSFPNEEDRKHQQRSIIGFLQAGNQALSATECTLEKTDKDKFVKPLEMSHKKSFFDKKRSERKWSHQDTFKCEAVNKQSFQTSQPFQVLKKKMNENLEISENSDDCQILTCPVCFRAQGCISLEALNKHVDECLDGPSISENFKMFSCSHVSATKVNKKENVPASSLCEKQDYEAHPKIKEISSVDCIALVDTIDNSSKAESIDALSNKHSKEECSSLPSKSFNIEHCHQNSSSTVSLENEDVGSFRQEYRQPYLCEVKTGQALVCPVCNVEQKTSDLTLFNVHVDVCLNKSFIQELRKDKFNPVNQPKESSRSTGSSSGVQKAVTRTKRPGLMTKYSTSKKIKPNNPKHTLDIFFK
#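 Pol kappa 10 nM + cpd, 15 min RT; start w/ substrate 50 nM final; fluorescence kinetic read, 0 and 10 min. Neg ctrl: buffer, no enzyme.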
# POLB inh: DNA polymerase beta (human) inhibition; P06746; Pol beta primer extension/strand displacement, fluorescence kinetic; Potency, µM (top dose mostly 114 µM), most hits filed as inhibitors; hit rate 1.3% among 340,000
#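 10 nM enzyme + cpd, 15 min RT; start with substrate 50 nM final; read 0 min and after 10 min RT. Corrected, normalized data; 4-parameter Hill curve fit.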
# PGK validate: TbPGK inhibition, hit validation; shares compounds with Pol kappa inh-1; TbPGK coupled GAPDH assay, Kinase-Glo luminescence; Potency, µM (doses to about 57.5 µM), actives largely listed as inhibitors; hit rate 79% among 500; AID 686980; note: nearly all actives have a fitted effect of over 65% in size
# Pol iota confirm: Human Pol iota inhibitor confirmatory assay | hit rate 77% among 1,500 | shares compounds with Pol kappa inh-1 | Potency, µM, usual class: inhibitors | Pol iota primer extension, TAMRA/BHQ fluorescence | AID 720496
# GALK inh confirm: confirmation of human galactokinase (GALK) inhibitors. Potency, µM (titrated, usually from 115 µM), usual class: inhibitors. hit rate 70% among 150. shares compounds with Pol eta inh-1. AID 2015. purified GALK, Kinase-Glo ATP depletion luminescence
# Redox cycling: counter-screen for GALK inhibitors: redox cycling H2O2 generation. shares compounds with Pol eta inh-1. Phenol red-HRP H2O2 redox cycling, absorbance 600 nm. Potency, µM (highest dose often 115 µM), usual class: inhibitors. hit rate 40% among 150
# HEK293 tox: HEK-293 cytotoxicity, GALK inhibitor secondary | shares compounds with Pol eta inh-1 | Potency, µM (doses to about 46.1 µM), most hits filed as inhibitors | hit rate 10% among 170 | HEK-293 viability, ATP luminescence (CellTiter-Glo), 24/48 h
# Pol kappa inh-2: Pol kappa (human) inhibition, cherry-pick confirmation; shares compounds with Pol eta inh-1; purified Pol-kappa, fluorescent strand-displacement substrate; Potency, µM, actives largely listed as inhibitors; hit rate 76% among 920
# Pol eta inh-2: confirmation of human DNA polymerase eta inhibitors. shares compounds with Pol eta inh-1. Pol eta primer extension, TAMRA/BHQ fluorescence, 10 min. Potency, µM, hits mostly inhibitors. hit rate 64% among 2,600
# FEN1 inh-2: confirmation of human FEN1 inhibitors | shares compounds with FEN1 inh-1 | FEN1 flap cleavage, TAMRA/BHQ2 fluorogenic DNA substrate | Potency, µM, hits mostly inhibitors | hit rate 79% among 880; note: nearly all actives have a fitted effect of over 60% in size
# A number is an active result; - = inactive; ? = inconclusive; . = not tested or not shown. Calls come from the whole dose curve; as a rule, active = well fitted curve in the direction sought with a large enough effect; inconclusive = small, poorly fitted or top-dose-only effect, or another doubt; inactive = no such curve, though single readings can be large; an effect the other way counts as inactive or inconclusive.
SMILES,Pol eta inh-1,POLI inh,TDP1 inh,FEN1 inh-1,Pol kappa inh-1,POLB inh,Pol iota confirm,Pol eta inh-2,FEN1 inh-2,others
Cc1cc(O)c(C(C)C)cc1N=Cc1cc([N+](=O)[O-])ccc1O,-,?,-,-,-,-,.,.,.,
CCCNC(=O)c1ccccc1NC(=O)c1cccc(-n2cnnn2)c1,-,-,-,-,-,.,.,.,.,
O=C(N/N=C/c1cccnc1)c1cc2ccccc2o1,-,?,-,-,-,-,.,.,.,
O=C(N/N=C/c1cn(Cc2cccc(F)c2)c2ccccc12)c1cc(O)cc(O)c1,1.6µM,?,0.63µM,22µM,7.1µM,1.4µM,8.4,8.5,60,PGK validate=2.1µM
O=C(O)CSc1cc(NS(=O)(=O)c2ccc(Cl)cc2)c2ccccc2c1O,20µM,3.2µM,.,35µM,-,79µM,84,76,76,Pol kappa inh-2=67
O=C(O)CN1C(=O)/C(=C/c2ccc(N3CCCCC3)o2)SC1=S,50.1µM,-,50.1µM,44.7µM,50.1µM,17.8µM,42.3,33.8,47.8,Pol kappa inh-2=23.8
COC(=O)c1ccccc1NC(=O)c1cc(CN2CCOCC2)on1,-,-,-,-,-,-,.,.,.,
CC1=C(C#N)C(c2ccoc2)C(C(=O)OCc2ccccc2)=C(N)S1 (stereo not given),-,?,-,-,-,-,.,.,.,
CN(C)c1ccc2nc3c(=O)[nH]c(=O)nc-3n(CC(O)C(O)C(O)CO)c2c1 (stereo not given),?,28µM,.,45µM,?,25µM,24,38,34,Pol kappa inh-2=?
CC1CCC2(C1)N=C(Nc1nc3ccccc3o1)NC1=C2C(=O)CCC1 (stereo not given),.,.,-,.,.,.,.,.,.,HEK293 tox=?
O=C1C=C(NCCc2cc(Br)c(O)c(Br)c2)C(=O)c2ncccc21,3.5µM,3.2µM,.,45µM,28µM,.,17,27,60,Pol kappa inh-2=24
CCOC(=O)c1ccc(-n2cnc3c(c2=N)C(c2cccc(OC)c2)c2c(ccc4ccccc24)O3)cc1 (stereo not given),.,.,-,.,.,.,.,.,.,
Cc1nnc(NC(=O)c2sc3nc(-c4cccs4)cc(C(F)(F)F)c3c2N)s1,6.31µM,28.2µM,.,?,?,35.5µM,42.3,67.5,?,
COc1ccc2nc(NC(=O)c3cc(=O)c4cc(C)c(C)cc4o3)sc2c1,-,-,-,-,-,-,.,.,.,
COc1cccc(-n2c(=O)c3c(C)c(C)sc3n(CC(=O)NCCc3ccc(OC)c(OC)c3)c2=O)c1,.,-,-,-,-,-,.,.,.,
Cc1cccc(C)c1NC(=O)CN1C(=O)S/C(=C\c2cccn2-c2cccc(C(=O)O)c2)C1=O,22.4µM,?,.,50.1µM,-,-,37.7,75.7,75.7,
CC(=O)Nc1cccc(-n2nnc(SCC(N)=O)n2)c1,-,-,.,-,-,-,.,.,.,
c1cnc(N2CCN(c3ncc4c(n3)CCNC4)CC2)nc1,18µM,?,-,-,-,45µM,17,24,15,Pol kappa inh-2=3
O=S(=O)(O)c1cc(O)c(N=Nc2ccc(O)cc2O)c2ccccc12,10µM,.,.,35µM,20µM,.,19,38,85,PGK validate=23µM;Pol kappa inh-2=34
O=S(=O)(O)c1ccc(O)c2cc(Nc3ccccc3)ccc12,0.79µM,?,.,7.9µM,2.8µM,.,0.67,0.76,8.5,PGK validate=0.65µM;Pol kappa inh-2=0.53
O=C(CN1C(=O)N/C(=C\c2cccn2-c2cccc(C(=O)O)c2)C1=O)Nc1ccc(Cl)cc1,.,.,.,.,.,.,59.7,?,60.1,
Cc1ccccc1OCc1nc2ccccc2n1Cc1ccccc1Cl,.,-,.,-,-,-,.,.,.,
Cc1nc(S/C(=C/c2ccc(-c3ccc(C(=O)O)cc3)o2)C(=O)O)n[nH]1,18µM,-,4µM,?,?,35µM,42,19,48,
CS(=O)(=O)c1ccc2c(c1)sc1nc(=O)c(/C=C3/C=CC(=O)C(O)=C3)c(N)n12,0.794µM,3.98µM,-,12.6µM,7.94µM,3.16µM,6.7,1.51,37.9,PGK validate=?;GALK inh confirm=18.8µM;Redox cycling=?;HEK293 tox=-
CN(C)C(CNC(=O)c1cc(-c2ccco2)nc2ccccc12)c1ccccc1 (stereo not given),11.2µM,?,-,?,25.1µM,.,33.6,75.7,?,
SMILES,Pol eta inh-1,POLI inh,TDP1 inh,FEN1 inh-1,Pol kappa inh-1,POLB inh,Pol iota confirm,Pol eta inh-2,FEN1 inh-2,others
O=C(N/N=C/c1cc(Cl)c(O)c(Cl)c1)c1cc2c(ccc3ccccc32)o1,22µM,?,-,50µM,?,28µM,?,43,?,Pol kappa inh-2=75
O=C(NCc1ccccc1Cl)c1ccc2c(O)c(S(=O)(=O)c3ccccc3)c(=O)[nH]c2c1,-,-,-,-,-,-,.,.,.,
CN(C)c1ccc(/C=C2\C=Cc3ccccc32)cc1Cl,.,-,.,-,-,.,.,.,.,
Oc1ccc(CCNc2c3ccccc3nc3ccccc23)cc1O,?,39.8µM,.,17.8µM,?,7.08µM,75.2,.,3.01,
CN(C)CCCNc1c2ccccc2nc2ccccc12,22.4µM,8.91µM,.,11.2µM,25.1µM,2.24µM,10.6,.,8.49,Pol kappa inh-2=9.47
CCOc1ccc(-c2nc(CNC(=O)NC3CCCCC3)c(C)o2)cc1,-,-,-,-,-,-,.,.,.,
COc1ccc(NC(=O)c2cc(-c3ccco3)nc3ccccc23)cc1,-,?,.,-,-,.,.,.,.,
O=C(c1ccccc1O)N(Cc1cccs1)Cc1cccs1,.,.,-,.,.,.,.,.,.,
O=C(O)c1ccc2nc(-c3ccco3)c(-c3ccco3)nc2c1,3.55µM,?,-,35.5µM,22.4µM,3.55µM,4.74,3.79,15.1,
CC1=Nc2ccccc2/C1=C\c1nc(-c2ccc(F)cc2)oc1O,?,?,-,70.8µM,?,35.5µM,?,33.8,23.9,
